# Laboratory results as given in PubChem BioAssay AID1159580 (chemical genetic matrix, 2015).
# “And” between values parts separate entries of the source, which are not always exact repeats. Identical values can stand only once. The whole screen tested about 5,500 compounds, of which about 2,000 (36%) were called active. About 18% were inconclusive and are not listed. No stated cut-off is given here; in the data, active means normalized growth mostly below about 0.91 (no sharp cut-off); inconclusive means no clear call, values can overlap the other calls; inactive means mostly above about 0.92. This is one part of the list.
# Assay: chemical genetic growth profiling, strain panel (AID 1159580);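 further: tested at 20 µM; growth read once vehicle control cultures reached saturation at 30 °C; 1 = growth at the plate median or of vehicle wells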
# Details: S. cerevisiae deletion strains, growth OD
structure (smiles),measurement,setting,value
CC(C)=CCCC1(C)C=Cc2c(O)c3c(c(CC=C(C)C)c2O1)OC12C(=CC4CC1C(C)(C)OC2(C/C=C(/C)C(=O)O)C4=O)C3=O (configuration not stated),normalized growth,"locus YAL013W, strain DEP1, stronger effect = lower value",0.887 (active)
same,normalized growth,"locus YAL021C, strain ccr4, stronger effect = lower value",0.954 (inactive)
same,normalized growth,"locus YAL026C, strain drs2, stronger effect = lower value",0.895 (active)
same,normalized growth,"locus YAL030W, strain snc1, stronger effect = lower value",0.925 (active)
same,normalized growth,"locus YBL061C, strain skt5, stronger effect = lower value",0.87 (active)
same,normalized growth,"locus YBR009C, strain hhf1, stronger effect = lower value",0.803 (active)
same,normalized growth,"locus YBR021W, strain FUR4, stronger effect = lower value",0.99 (inactive)
same,normalized growth,"locus YBR023C, strain chs3, stronger effect = lower value",0.84 (active)
same,normalized growth,"locus YBR171W, strain sec66, stronger effect = lower value",0.979 (inactive)
same,normalized growth,"locus YBR229C, strain ROT2, stronger effect = lower value",0.988 (inactive)
same,normalized growth,"locus YBR231C, strain swc5, stronger effect = lower value",0.559 (active)
same,normalized growth,"locus YBR279W, strain paf1, stronger effect = lower value",0.815 (active)
same,normalized growth,"locus YCL011C, strain gbp2, stronger effect = lower value",0.835 (active)
same,normalized growth,"locus YCL016C, strain dcc1, stronger effect = lower value",0.853 (active)
same,normalized growth,"locus YCL029C, strain bik1, stronger effect = lower value",0.987 (inactive)
same,normalized growth,"locus YCL061C, strain MRC1, stronger effect = lower value",0.907 (active)
same,normalized growth,"locus YCL069W, strain vba3, stronger effect = lower value",0.945 (inactive)
same,normalized growth,"locus YCR088W, strain abp1, stronger effect = lower value",0.943 (inactive)
same,normalized growth,"locus YDL005C, strain med2, stronger effect = lower value",0.959 (inactive)
same,normalized growth,"locus YDL035C, strain GPR1, stronger effect = lower value",0.736 (active)
same,normalized growth,"locus YDL040C, strain nat1, stronger effect = lower value",0.959 (inactive)
same,normalized growth,"locus YDL074C, strain BRE1, stronger effect = lower value",0.691 (active)
same,normalized growth,"locus YDL101C, strain DUN1, stronger effect = lower value",0.894 (inactive)
same,normalized growth,"locus YDL185W, strain tfp1, stronger effect = lower value",0.986 (inactive)
same,normalized growth,"locus YDL192W, strain arf1, stronger effect = lower value",0.901 (active)
same,normalized growth,"locus YDR001C, strain nth1, stronger effect = lower value",0.952 (inactive)
same,normalized growth,"locus YDR069C, strain doa4, stronger effect = lower value",0.821 (active)
same,normalized growth,"locus YDR101C, strain arx1, stronger effect = lower value",0.93 (inactive)
same,normalized growth,"locus YDR137W, strain rgp1, stronger effect = lower value",0.713 (active)
same,normalized growth,"locus YDR150W, strain NUM1, stronger effect = lower value",0.932 (inactive)
same,normalized growth,"locus YDR159W, strain sac3, stronger effect = lower value",0.957 (inactive)
same,normalized growth,"locus YDR162C, strain NBP2, stronger effect = lower value",0.296 (active)
same,normalized growth,"locus YDR195W, strain ref2",1.11 (inactive)
same,normalized growth,"locus YDR297W, strain sur2, stronger effect = lower value",0.889 (active)
same,normalized growth,"locus YDR318W, strain mcm21, stronger effect = lower value",0.879 (active)
same,normalized growth,"locus YDR334W, strain swr1, stronger effect = lower value",0.916 (inactive)
same,normalized growth,"locus YDR335W, strain msn5, stronger effect = lower value",0.902 (active)
same,normalized growth,"locus YDR388W, stronger effect = lower value",0.897 (active)
same,normalized growth,"locus YDR392W, strain spt3, stronger effect = lower value",0.223 (active)
same,normalized growth,"locus YDR502C, strain sam2, stronger effect = lower value",0.849 (active)
same,normalized growth,"locus YEL003W, strain gim4, stronger effect = lower value",0.863 (active)
same,normalized growth,"locus YEL037C, strain rad23, stronger effect = lower value",0.967 (inactive)
same,normalized growth,"locus YEL061C, strain CIN8 (second series), stronger effect = lower value",0.935 (inactive)
same,normalized growth,"locus YEL061C, strain CIN8, stronger effect = lower value",0.881 (active)
same,normalized growth,"locus YER015W, strain faa2, stronger effect = lower value",0.785 (active)
same,normalized growth,"locus YER016W, strain bim1, stronger effect = lower value",0.967 (inactive)
same,normalized growth,"locus YER110C, stronger effect = lower value",0.98 (inactive)
same,normalized growth,"locus YER111C, strain swi4, stronger effect = lower value",0.977 (inactive)
same,normalized growth,"locus YER155C, strain BEM2 (second series), stronger effect = lower value",0.758 (active)
same,normalized growth,"locus YER155C, strain BEM2, stronger effect = lower value",0.83 (active)
same,normalized growth,"locus YER167W, strain BCK2, stronger effect = lower value",0.874 (active)
same,normalized growth,"locus YFR010W, strain ubp6, stronger effect = lower value",0.891 (active)
same,normalized growth,"locus YGL078C, strain dbp3, stronger effect = lower value",0.965 (inactive)
same,normalized growth,"locus YGL086W, strain mad1, stronger effect = lower value",0.892 (active)
same,normalized growth,"locus YGL167C, strain pmr1, stronger effect = lower value",0.915 (inactive)
same,normalized growth,"locus YGL173C, strain kem1, stronger effect = lower value",0.82 (active)
same,normalized growth,"locus YGL227W, strain vid30, stronger effect = lower value",0.985 (inactive)
same,normalized growth,"locus YGL240W, strain doc1, stronger effect = lower value",0.966 (inactive)
same,normalized growth,"locus YGL248W, strain PDE1, stronger effect = lower value",0.791 (active)
same,normalized growth,"locus YGL253W, strain hxk2, stronger effect = lower value",0.877 (active)
same,normalized growth,"locus YGR135W, strain pre9, stronger effect = lower value",0.885 (active)
same,normalized growth,"locus YGR229C, strain SMI1, stronger effect = lower value",0.244 (active)
same,normalized growth,"locus YGR252W, strain gcn5, stronger effect = lower value",0.882 (inactive)
same,normalized growth,"locus YHR013C, strain ard1, stronger effect = lower value",0.605 (active)
same,normalized growth,"locus YHR027C, strain rpn1, stronger effect = lower value",0.894 (active)
same,normalized growth,"locus YHR030C, strain SLT2, stronger effect = lower value",0.85 (active) and 0.869 (inactive)
same,normalized growth,"locus YHR079C, strain IRE1 (second series), stronger effect = lower value",0.98 (inactive)
same,normalized growth,"locus YHR079C, strain IRE1, stronger effect = lower value",0.89 (inactive)
same,normalized growth,"locus YHR094C, strain hxt1, stronger effect = lower value",0.983 (inactive)
same,normalized growth,"locus YHR129C, strain ARP1, stronger effect = lower value",0.808 (active)
same,normalized growth,"locus YHR142W, strain chs7, stronger effect = lower value",0.818 (active)
same,normalized growth,"locus YHR200W, strain rpn10, stronger effect = lower value",0.914 (active)
same,normalized growth,"locus YIL066C, strain RNR3, stronger effect = lower value",0.606 (active)
same,normalized growth,"locus YIL073C, strain SPO22, stronger effect = lower value",0.796 (inactive)
same,normalized growth,"locus YIL125W, strain kgd1, stronger effect = lower value",0.927 (active)
same,normalized growth,"locus YIR030C, strain dcg1, stronger effect = lower value",0.967 (inactive)
same,normalized growth,"locus YJL092W, strain hpr5, stronger effect = lower value",0.946 (inactive)
same,normalized growth,"locus YJL095W, strain BCK1 (second series), stronger effect = lower value",0.871 (active)
same,normalized growth,"locus YJL095W, strain BCK1, stronger effect = lower value",0.732 (active) and 0.878 (active)
same,normalized growth,"locus YJL115W, strain asf1, stronger effect = lower value",0.951 (inactive)
same,normalized growth,"locus YJL129C, strain trk1, stronger effect = lower value",0.653 (active)
same,normalized growth,"locus YJL134W, strain LCB3, stronger effect = lower value",0.982 (inactive)
same,normalized growth,"locus YJL154C, strain vps35, stronger effect = lower value",0.983 (inactive)
same,normalized growth,"locus YJL164C, strain tpk1, stronger effect = lower value",0.758 (active)
same,normalized growth,"locus YJL166W, strain qcr8, stronger effect = lower value",0.77 (active)
same,normalized growth,"locus YJL168C, strain set2, stronger effect = lower value",0.98 (inactive)
same,normalized growth,"locus YJL187C, strain SWE1 (second series), stronger effect = lower value",0.838 (active)
